Screens deposited in PubChem BioAssay by National Center for Advancing Translational Sciences (NCATS).
GAA inhib = qHTS Assay for Inhibitors of Human alpha-Glucosidase as a Potential Chaperone Treatment of Pompe Disease; Potency, µM (top dose mostly 76.9 µM), for inactives: top-dose activity change, negative = inhibition, usual class: inhibitors; 200,000 compounds, 0.005% hits; Lysosomal alpha-glucosidase (Homo sapiens), P10253; purified human GAA, 4-MU-alpha-glucoside fluorescence;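 further: potency means the concentration at half of the fitted maximal effect; plate controls were uninhibited enzyme wells for no effect and no-enzyme background for full effect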
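AC50 values come from Hill fits of compound titrations (up to 77 uM) against 4 nM human enzyme. Substrate 4-methylumbelliferyl-alpha-D-pyranoside at 400 uM, pH 5.0 citrate buffer, 20 min room temperature; fluorescence Ex 365/Em 440 after alkaline stop.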
aGlu spleen mod = qHTS Assay for Inhibitors and Activators of Human alpha-Glucosidase From Spleen Homogenate; Lysosomal alpha-glucosidase (Homo sapiens), P10253; human spleen homogenate, 4-MU-alpha-glucoside fluorescence; Potency, µM (highest dose often 79.9 µM), without a hit: at the top dose activity change, negative = inhibition, actives largely listed as inhibitors; 240,000 compounds, 0.006% hits;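 further: potency means the concentration at half of the fitted maximal effect; 0% = enzyme with vehicle and -100% = no enzyme basal signal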
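AC50 values come from Hill-equation fits of concentration-response data, normalized to no-enzyme and full-activity controls. Enzyme source: 1 ug human spleen homogenate; 1 mM fluorogenic 4-MU glucoside, pH 5.0 citrate buffer, 37 C, 40 min.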
GLA inh pH 4.5 = qHTS Assay for Inhibitors of Human alpha-Galactosidase at pH 4.5 | AID 1467, 2008 | activity change, negative = inhibition, % at 105 µM | Alpha-galactosidase A (Homo sapiens), P06280 | purified enzyme, 4-MU-alpha-Gal fluorescence, pH 4.5 | 230,000 tested, under 10 active;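 further: 0% = full activity with enzyme and -100% = basal without enzyme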
N370S GC mod = qHTS Assay for Inhibitors and Activators of N370S glucocerebrosidase as a Potential Chaperone Treatment of Gaucher Disease; N370S GC spleen homogenate, 4MU-glucoside fluorescence; Potency, µM (doses to about 59.4 µM), without a hit: at the top dose activity change, negative = inhibition, most hits filed as inhibitors; 330,000 compounds, 0.092% hits; AID 2101, 2009;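 further: potency means the concentration at half of the fitted maximal effect; 0% = full enzyme activity and -100% = no enzyme basal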
GLA spleen mod = qHTS Assay for Inhibitors and Activators of Human alpha-Galactosidase From Spleen Homogenate; Potency, µM (highest dose often 80 µM), inactives show top-dose activity change, negative = inhibition, hits mostly inhibitors; Alpha-galactosidase A (Homo sapiens), P06280; 240,000 compounds, 0.008% hits; human spleen homogenate, 4MU-alpha-Gal fluorescence, 40 min;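 further: potency means the concentration at half of the fitted maximal effect; 0% = enzyme with vehicle and -100% = no enzyme basal signal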
Target sequence (P06280 32-429 limits assumed): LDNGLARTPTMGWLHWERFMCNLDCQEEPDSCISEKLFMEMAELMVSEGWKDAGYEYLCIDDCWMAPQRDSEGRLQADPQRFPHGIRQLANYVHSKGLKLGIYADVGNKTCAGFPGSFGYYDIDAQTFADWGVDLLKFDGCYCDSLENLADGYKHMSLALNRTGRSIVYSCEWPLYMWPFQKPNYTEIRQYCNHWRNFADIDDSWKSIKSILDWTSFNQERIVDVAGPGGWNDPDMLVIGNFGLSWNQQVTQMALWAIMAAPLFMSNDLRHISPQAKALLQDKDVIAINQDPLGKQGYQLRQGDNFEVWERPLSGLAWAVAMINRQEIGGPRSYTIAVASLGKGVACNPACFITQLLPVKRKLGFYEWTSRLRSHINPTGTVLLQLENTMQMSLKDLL
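Inhibition or activation of alpha-galactosidase in human spleen homogenate is scored by 4-MU fluorescence after 40 min at 37C, pH 5.0, with 1 mM substrate. AC50s come from concentration-response fitted to the Hill equation.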
GAA glycogen = qHTS Assay for Inhibitors and Activators of Human alpha-Glucosidase Cleavage of Glycogen; Lysosomal alpha-glucosidase (Homo sapiens), P10253; recombinant GAA, glycogen substrate, Amplex Red glucose oxidase fluorescence; Potency, µM (top dose mostly 76.4 µM), for inactives: at the top dose activity change, negative = inhibition, usual class: inhibitors; 300,000 compounds, 0.38% hits; AID 2100, 2009;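 further: potency means the concentration at half of the fitted maximal effect; 0% = full enzyme reaction and -100% = no-enzyme basal signal; the screen sought inhibitors and activators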
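Recombinant human alpha-glucosidase (4 nM final) hydrolysed bovine liver glycogen (30 ug) for 40 min at 37 C in pH 5.0 citrate/phosphate with 0.01% Tween-20. Released glucose detected by glucose oxidase/Amplex Red, Ex 573/Em 610 nm. Compounds up to 77 uM; AC50 from Hill fits.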
Numbers without * were called inactive; ? = inconclusive; . = no result shown; [ ] = another dose, or the depositor's remark. This is a sample that favours compounds with a hit; in the whole collection about 0.43% have one here. The call rests on the fitted dose curve; in most records, active means well fitted curve in the direction sought with a large enough effect; inconclusive means small, poorly fitted or top-dose-only effect, or another doubt; inactive means no such curve, though single readings can be large; an effect the other way counts as inactive or inconclusive.

SMILES	GAA inhib	aGlu spleen mod	GLA inh pH 4.5	N370S GC mod	GLA spleen mod	GAA glycogen
COc1ccc(-c2ccc(=O)n(CC(=O)Nc3ccc(C(=O)NC4CC4)cc3)n2)cc1OC	-14%	5%	3	4%	9%	-1%
COc1cc(CNc2ccc(N3CCN(C(C)=O)CC3)cc2)ccc1OCc1ccc(F)cc1	2%	1%	5	-17%	5%	25µM*
OC(COC(c1ccccc1)c1ccccc1)CN1CCc2ccccc2C1 (configuration not stated)	-9%	-1%	-3	-23%	-3%	-6%
S=C(Nc1ccccc1)N1CCC(C2CCN(C(=S)Nc3ccccc3)CC2)CC1	0%	0%	-11	6%	5%	-8%
Cc1cccn2c(=O)nc(SCC(=O)N3CCC(Cc4ccccc4)CC3)nc12	.	.	.	4%	.	.
CC(=O)N1CCC(=O)N(C(C)C)c2ccccc21	-4%	0%	-3	4%	3%	6%
COc1cc(/C=C/c2cc(C(=O)O)c3ccccc3n2)cc(OC)c1O	-5%	-14%	0	-4%	-12%	14µM*
N#Cc1ccc(-c2csc(NNC(=O)c3ccccc3)n2)cc1	-8%	-3%	-3	-2%	5%	28µM*
CC[C@H](C)Cc1cn([C@@H](CCCN=C(NC(=O)OC(C)(C)C)NC(=O)OC(C)(C)C)C(=O)NCCCCCCCCCCC(=O)N2CCN(C(=O)OC(C)(C)C)CC2)nn1	.	.	.	16µM*	.	.
O=C(NNC(=O)c1ccccc1-n1cccc1)c1ccc(Cl)cc1Cl	?	5%	-4	6%	-4%	6%
CC(=O)Nc1ccc(C(=O)NCCCOC(C)C)cc1	7%	1%	6	7%	7%	9%
Cc1ccc2c(C(=O)CNc3nncs3)c(C)[nH]c2c1	2%	2%	5	-12%	-4%	28µM*
COc1cccc(CNC(=O)CC(NC(C)=O)c2ccccc2)c1 (configuration not stated)	4%	15%	-16	5%	9%	0%
O=C(O)/C=C\c1ccc(O)c(O)c1	.	-3%[29.1 µM]	-4	-9%[21.6 µM]	-10%[29.1 µM]	.
CCOc1ccc(Nc2oc(-c3ccco3)nc2C#N)cc1	-3%	-7%	-4	-2%	-3%	35µM*
O=C(C1=C[C@@H](c2ccc(C(F)(F)F)cc2)C[C@@H](OCc2ccc(CO)cc2)O1)N1CCN(Cc2ccc3c(c2)OCO3)CC1	.	-16%	-13	10µM*	-5%	-7%
Cc1ccc(Oc2ccc(Cl)cc2N)cc1	0%	1%	3	5%	5%	3%
CN1C(=O)/C(=C/c2ccc(O)c([N+](=O)[O-])c2)NC1=S	-2%	-5%	-2	-9%	-6%	4%
COc1ccc(NC(=S)N(CCCN2CCOCC2)Cc2cn(C)c3ccccc23)cc1OC	0%	-15%	-20	?	4%	?
Cc1cccc(N(CC(=O)NCc2ccc3c(c2)OCO3)C(=O)CCC(=O)Nc2ccccn2)c1C	-6%	9%	2	8%	9%	20%
CC1Cc2nc(SCC(=O)NCc3ccco3)n(Cc3ccccc3)c(=O)c2S1 (configuration not stated)	9%	-3%	0	12%	3%	2%
COc1ccc(CNc2nc(-c3ccccc3CN(C)C)nc3ccccc23)c(OC)c1	.	1%	-5	-7%	1%	.
O=C(NNC(=O)c1cccs1)c1ccco1	?	4%	-2	3%	19%	4%
Cc1ccc(-c2nc3ncccn3c2Nc2ccc3c(c2)OCCO3)cc1	-17%	-3%	-8	-11%	-10%	?
Nc1cc(S(=O)(=O)c2ccc(O)c(N)c2)ccc1O	.	-6%	-9	7%	2%	7.9µM*
SMILES	GAA inhib	aGlu spleen mod	GLA inh pH 4.5	N370S GC mod	GLA spleen mod	GAA glycogen
CCOc1c(Br)cc(CNc2ccc(N3CCN(C(C)=O)CC3)cc2)cc1OC	.	-1%	-9	-29%	1%	32µM*
FC(F)(F)c1cccc(NC(=S)NNC(=S)NCc2ccccc2)c1	?	-5%	-19	7%	-2%	12µM*
COc1ccccc1C1Nc2cccc3cccc(c23)N1	-3%	0%	0	-6%	2%	16µM*
CCc1cc(-c2n[nH]c(C)c2-c2nc3ccccc3n2C)c(O)cc1O	?	-6%	-9	-21%	-9%	?
COc1ccc(-c2nsc(SCC(=O)Nc3ccc4c(c3)OCO4)n2)cc1	5%	0%	3	7%	8%	6%
Cc1ccc(-n2c(=O)c3ccc(C(=O)NCc4ccco4)cc3n(Cc3ccccc3Cl)c2=O)cc1	.	.	.	.	.	-6%[76.3 µM]
O=C(CN1CCN(c2ccc(O)cc2)CC1)Nc1cc([N+](=O)[O-])ccc1Cl	2%	3%	-2	-3%	11%	11µM*
Cc1noc(C)c1C(=O)NNc1ccc(C(C)C)cc1	-5%	12%	8	9%	14%	40µM*
O=C(Nc1ccc(F)cc1)c1c(Cl)nc2ccccn12	1%	0%	10	0%	-9%	4%
Brc1ccc(C2C3=C(Nc4ncnn42)c2ccccc2OC3c2ccncc2)cc1 (configuration not stated)	0%	3%	-10	14µM*	-3%	-25%
CC(=O)Nc1ccc(N/C=C/C(=O)C(C)(C)C)cc1	-2%	-4%	-6	1%	-7%	-16%
O=[N+]([O-])c1cc(C(F)(F)F)ccc1NCCc1c[nH]c2ccc(O)cc12	-8%	-6%	-17	13%	1%	9.9µM*
Cc1ccc(NS(=O)(=O)c2ccc(C(=O)N3CCOCC3)cc2)cc1	.	.	.	1%	.	.
CC(=O)/C(=N/Nc1ccccc1)N1CCOCC1	-5%	-16%	-2	-5%	-9%	10µM*
Fc1ccc(NC(=S)NCc2ccccc2)cc1	.	.	.	-1%	.	-11%[76.3 µM]
O=c1oc2ccccc2c2oc3cc(O)c(O)cc3c12	.	0%	2	-12%	1%	28µM*
Nc1ccc(N2CCOCC2)c2nonc12	1%	-10%	2	-7%	1%	7µM*
